# JMJD2A Tudor – qHTS Assay for Inhibitors of JMJD2A-Tudor Domain; Lysine-specific demethylase 4A (Homo sapiens), O75164; Potency, µM (highest dose often 114 µM), hits mostly inhibitors; AlphaScreen JMJD2A-Tudor / H3K4me3 peptide binding; AID 504339, 2011; 390,000 compounds, 4.4% hits; note: nearly all actives have a fitted effect of over 50% in size
# BAZ2B inh – qHTS Assay for Inhibitors of BAZ2B; AlphaScreen BAZ2B-H3K14Ac peptide displacement; Potency, µM (series often up to 114 µM), actives largely listed as inhibitors; 360,000 compounds, 4.4% hits; note: nearly all actives have a fitted effect of over 60% in size
# Target sequence (Q9UIF8 whole entry, looked up): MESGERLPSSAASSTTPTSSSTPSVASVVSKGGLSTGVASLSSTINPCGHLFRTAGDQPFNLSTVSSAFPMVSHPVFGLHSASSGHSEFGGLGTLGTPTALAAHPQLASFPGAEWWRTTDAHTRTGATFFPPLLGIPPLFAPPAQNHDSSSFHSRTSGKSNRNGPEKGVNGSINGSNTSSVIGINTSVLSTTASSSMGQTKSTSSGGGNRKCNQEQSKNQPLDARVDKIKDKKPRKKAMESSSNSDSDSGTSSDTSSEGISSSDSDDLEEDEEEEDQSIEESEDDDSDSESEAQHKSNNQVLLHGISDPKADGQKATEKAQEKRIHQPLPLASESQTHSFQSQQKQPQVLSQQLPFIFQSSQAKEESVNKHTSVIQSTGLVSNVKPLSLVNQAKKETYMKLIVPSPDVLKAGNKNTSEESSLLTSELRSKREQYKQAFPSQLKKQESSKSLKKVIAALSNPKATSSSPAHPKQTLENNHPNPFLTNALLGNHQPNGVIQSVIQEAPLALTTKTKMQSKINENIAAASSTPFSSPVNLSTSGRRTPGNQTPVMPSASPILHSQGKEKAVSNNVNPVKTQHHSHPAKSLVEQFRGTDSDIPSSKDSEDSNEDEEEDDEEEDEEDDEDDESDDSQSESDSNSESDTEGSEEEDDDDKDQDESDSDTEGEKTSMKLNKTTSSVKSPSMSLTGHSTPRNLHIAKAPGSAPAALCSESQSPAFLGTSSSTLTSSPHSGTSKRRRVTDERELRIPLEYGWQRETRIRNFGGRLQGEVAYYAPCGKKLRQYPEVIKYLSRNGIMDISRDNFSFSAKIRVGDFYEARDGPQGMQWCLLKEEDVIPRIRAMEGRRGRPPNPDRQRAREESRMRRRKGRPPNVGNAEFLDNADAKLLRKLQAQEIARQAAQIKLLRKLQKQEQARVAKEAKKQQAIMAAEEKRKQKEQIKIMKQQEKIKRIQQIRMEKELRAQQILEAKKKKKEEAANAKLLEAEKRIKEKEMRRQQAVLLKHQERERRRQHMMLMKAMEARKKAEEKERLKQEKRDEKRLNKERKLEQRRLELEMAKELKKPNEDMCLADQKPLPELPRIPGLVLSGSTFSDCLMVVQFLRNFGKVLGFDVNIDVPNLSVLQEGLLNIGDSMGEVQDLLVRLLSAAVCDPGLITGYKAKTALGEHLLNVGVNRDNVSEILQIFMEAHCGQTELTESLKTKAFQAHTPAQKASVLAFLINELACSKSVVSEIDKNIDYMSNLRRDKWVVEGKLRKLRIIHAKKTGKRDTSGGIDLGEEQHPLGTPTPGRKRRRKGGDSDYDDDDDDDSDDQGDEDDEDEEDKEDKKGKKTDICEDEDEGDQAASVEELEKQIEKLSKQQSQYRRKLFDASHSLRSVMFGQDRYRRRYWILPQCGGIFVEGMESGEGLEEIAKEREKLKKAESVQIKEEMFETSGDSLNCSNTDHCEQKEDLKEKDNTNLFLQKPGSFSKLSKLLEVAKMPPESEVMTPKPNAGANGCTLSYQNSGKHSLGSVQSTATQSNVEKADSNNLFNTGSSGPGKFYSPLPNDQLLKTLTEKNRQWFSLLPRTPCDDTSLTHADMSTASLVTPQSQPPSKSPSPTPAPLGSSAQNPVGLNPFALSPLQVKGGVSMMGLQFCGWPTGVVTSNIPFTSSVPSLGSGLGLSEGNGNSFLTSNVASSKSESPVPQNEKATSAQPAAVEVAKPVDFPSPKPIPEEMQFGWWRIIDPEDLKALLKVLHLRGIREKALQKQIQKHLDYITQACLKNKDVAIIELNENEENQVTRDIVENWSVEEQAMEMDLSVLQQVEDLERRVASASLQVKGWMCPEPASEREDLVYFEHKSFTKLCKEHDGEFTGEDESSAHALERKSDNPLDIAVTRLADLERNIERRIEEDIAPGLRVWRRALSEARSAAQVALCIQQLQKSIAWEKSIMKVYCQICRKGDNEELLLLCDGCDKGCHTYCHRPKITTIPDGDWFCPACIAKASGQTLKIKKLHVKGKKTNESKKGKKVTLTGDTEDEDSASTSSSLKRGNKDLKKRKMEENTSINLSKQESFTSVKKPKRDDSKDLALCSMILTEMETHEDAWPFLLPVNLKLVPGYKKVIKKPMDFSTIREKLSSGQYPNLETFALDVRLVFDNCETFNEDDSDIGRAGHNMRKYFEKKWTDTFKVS
#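 BAZ2B 50 nM plus b-H3(5-23)K14Ac 50 nM, PBS pH 7.4/0.01% Tween-20, 30 min RT; compound added (max 110 uM), 30 min RT; streptavidin donor/Ni-chelate acceptor beads 10 ug/mL final, 20 min dark; AlphaScreen read.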
# GLS inhibitor – qHTS for Inhibitors of Glutaminase (GLS); Potency, µM (series often up to 45.5 µM), actives largely listed as inhibitors; 410,000 compounds, 0.21% hits; AID 624170, 2012; GLS enzymatic activity, qHTS titration
#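 Two-point fluorescence kinetic (t0, 30 min RT) for hKGA; glutamate detected via glutamate oxidase–HRP–Amplex Red. Substrate: 1 mM L-glutamine solution; buffer 45 mM KH2PO4, pH 8.2.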
# G9a block – qHTS Assay for Inhibitors of Histone Lysine Methyltransferase G9a; Histone-lysine N-methyltransferase EHMT2 (Homo sapiens), Q96KQ7; G9a H3K9 monomethylation, AlphaScreen, 2 h; Potency, µM (top dose mostly 102 µM), most hits filed as inhibitors; 350,000 compounds, 8.8% hits; AID 504332, 2011; note: nearly all actives have a fitted effect of over 75% in size
#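 Step 1: enzyme (final 20 nM) with compound, 15 min RT. Step 2: substrate peptide 500 nM and SAM 20 uM, 2 h RT. Step 3: anti-H3K9me1 antibody and AlphaScreen beads, 10 min, then plate read.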
# HP1b binding inh – HTS for Inhibitors of HP1-beta Chromodomain Interactions with Methylated Histone Tails | AlphaScreen HP1-beta / biotin-H3K9me3 peptide binding | Potency, µM (doses to about 114 µM), most hits filed as inhibitors | 390,000 compounds, 0.56% hits | AID 540317, 2011; note: nearly all actives have a fitted effect of over 70% in size
#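 HP1-beta protein (50 nM final) preincubated 30 min at room temperature with biotinylated H3(1-18)K9me3 peptide (50 nM) in PBS pH 7.4, 0.01% Tween-20, then compound added for 30 min. AlphaScreen streptavidin donor/nickel chelate acceptor beads (10 ug/mL final), 30 min dark, luminescence read.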
# A number is an active result; - = inactive; ? = inconclusive; . = no result shown; [ ] = remark or other dose. Hits are enriched below; roughly 10% of the tested compounds scored in any of these assays. Calls come from the whole dose curve; as a rule, active = well fitted curve in the direction sought with a large enough effect; inconclusive = small, poorly fitted or top-dose-only effect, or another doubt; inactive = no such curve, though single readings can be large; an effect the other way counts as inactive or inconclusive.
SMILES,JMJD2A Tudor,BAZ2B inh,GLS inhibitor,G9a block,HP1b binding inh
O=C(O)c1cccc(Nc2nc3ccccc3nc2NS(=O)(=O)c2cccs2)c1,-,-,-,45µM,-
Cc1cccc(-n2nc3c(c2NC(=O)CCCl)CSC3)c1,-,-,-,-[2.33 µM],-
COc1ccc(N=C2NC(=O)C(CC(=O)NCCc3ccc(OC)c(OC)c3)S2)cc1 (stereo not given),-,-,-,-,-
CCC(=O)Nc1ccc(NC(=O)c2ccccn2)cn1,-,-,-,?,-
COc1ccc(N2CCN(C(=O)c3oc4ccccc4c3C)CC2)cc1,40µM,.,?,35µM,?
O=C(CSc1nnc2c(n1)[nH]c1ccccc12)Nc1cccc(S(=O)(=O)N2CCOCC2)c1,-,-,-,?,-
S=C(NNc1nc(Nc2ccccc2)nc(N2CCCCC2)n1)NC1CCCCC1,?,.,-,?,-
O=C1NC2=C(CCc3ccccc32)C(c2ccc(Br)cc2)N1 (stereo not given),-,-,-,35µM,-
CCOC(=O)c1[nH]c2ccc(Br)cc2c1NC(=O)CCN1CCCCC1,.,-,.,-,.
CNC(=S)NCCc1cc2c(OC)ccc(OC)c2[nH]c1=O,18µM,.,-,?,-
O=C1CN(c2ccccc2)C(=S)N1C(=O)c1ccccc1,-,-,-,.,-
COC(=O)c1ccccc1S(=O)(=O)N1CCC(C(=O)OCC(=O)NC2CCCCC2C)CC1 (stereo not given),-,-,-,20µM,-
O=C(Nc1ccc2nc(SCC(=O)N3CCOCC3)sc2c1)c1ccc(Cl)cc1,-,-,-,-,-
O=C(CN1CCCCC1)N/N=C/c1ccc(Cl)cc1Cl,-,-,-,.,-
CC(C)C[C@H](NC(=O)C1(c2ccccc2)CCN(C(=O)OC(C)(C)C)CC1)C(=O)N1CCC[C@H]1C(=O)O,-,-,-,-,-
CC(C(=O)Nc1ccc(C(=O)O)cc1)N1C(=O)c2ccccc2C1=O (stereo not given),-,-,-,-[2.33 µM],-
Cc1nc(N2CCOCC2)c(C#N)c(C)c1Br,-,-,-,-[12.7 µM],-
Cc1cc2nc(C)c(=O)n(C)c2cc1C,35µM,-,?,-,-
CCOC(=O)c1ccc(-n2c(CCC(=O)O)ccc2-c2ccc(Br)cc2)cc1,?,50µM,-,16µM,?
CN(C)S(=O)(=O)N(CC(=O)N(Cc1ccccc1)Cc1ccccc1)c1ccccc1,?,56.2µM,-,-,-
Cc1cc(OCCN2CC(C)OC(C)C2)ccc1[N+](=O)[O-] (stereo not given),2.8µM,?,-,13µM,?
CN(Cc1nccs1)C(=O)c1ccc(OC2CCN(Cc3ccccn3)CC2)cc1,-,-,-,.,-
Cc1ccc(C)c(NC(=O)c2cnc3n(c2=O)CCS3)c1,-,-,-,56.2µM,-
CC(=O)Nc1ccc(NS(=O)(=O)c2ccc3ccccc3c2)cc1,28µM,-,-,-[12.7 µM],-
Cc1ccc(S(=O)(=O)N2CCC(C(=O)OCC(=O)N(CCC#N)c3ccc(F)cc3)CC2)cc1C,-,-,-,-,-
SMILES,JMJD2A Tudor,BAZ2B inh,GLS inhibitor,G9a block,HP1b binding inh
CC1(C)CC(=O)C(/C=N/n2cnc3ccccc3c2=O)=C(O)C1,40µM,50µM,-,-[2.33 µM],-
O=C(Cn1cnc([N+](=O)[O-])c1)Nc1ccc(F)c(Cl)c1,-,-,-,50µM,-
Cc1ccc(NC(=O)CN2C(=S)NC(C)(C)CC2C)cc1Cl (stereo not given),-,-,-,16µM,-
O=S(=O)(NNc1ccc(F)cc1F)c1cccc(Cl)c1,10µM,?,?,1.26µM,?
COc1ccc(N2C(=O)[C@@H]3[C@H](C2=O)[C@H]2c4ccccc4C=CN2[C@@H]3C(C)=O)cc1,?,?,-,8.9µM,-
COc1ccc(-c2nn(-c3ccccc3)cc2/C=N/N2C(=O)CSC2=S)cc1,-,-,-,-,-
Cc1cc2ncc(C(=O)Nc3ccccc3)c(C)n2n1,-,-,-,-[12.7 µM],-
Cc1ccc(OC(C)C(=O)Nc2ccccc2C(=O)NCc2cccnc2)cc1C (stereo not given),-,-,-,-[12.7 µM],-
COc1ccc(C(=O)Nc2nncs2)cc1S(=O)(=O)N1CCOCC1,-,-,-,56µM,-
Cc1cc(OCc2n[nH]c(=S)n2-c2ccccc2)ccc1Cl,?,-,-,.,-
CCN1CCN(Cc2ccc(NC(=O)c3cc(NC(=O)C(=O)c4c[nH]c5ccccc45)cc(OC)c3)cc2C(F)(F)F)CC1,35.5µM,39.8µM,-,-[12.7 µM],?
CC[N+](C)(CC)CCC/C(=N/O)C(O)(c1ccccc1)c1ccccc1,?,-,-,50.1µM,-
CCCC(CCC)C(=O)Nc1nnc2n1CCS2,?,-,-,?,-
COCCNC(=S)NNc1ccc(Cl)c(C(=O)O)c1,-[11.4 µM],?,-,18µM,-
S=c1[nH]nc(-c2cc(-c3ccco3)[nH]n2)n1-c1ccccc1Cl,89µM,50µM,?,4.5µM,-
Cc1ccccc1N=C1NC(=O)/C(=C/c2cccn2-c2cccc(C(=O)O)c2)S1,50µM,40µM,-,28µM,?
Oc1ccc2ccccc2c1CN1CCCCC1,-,.,-,.,-
COc1ccc(-c2nc(CS(=O)(=O)CC(=O)NCc3ccccc3Br)c(C)o2)cc1,-,-,-,-,-
COc1cc(/C=C(/C#N)c2nc3ccccc3[nH]2)ccc1OCC(=O)Nc1ccccc1C(C)C,-,50µM,-,-[0.501 µM],-
O=C(NC1CC1)c1ccc2nc(-c3ccco3)c(-c3ccco3)nc2c1,20µM,.,.,.,22µM
C=CCN1CCN(C(c2ccc(OC)c(OC)c2)c2nnnn2C(C)(C)C)CC1 (stereo not given),-,79µM,-,50µM,-
COc1ccc(OC)c2c1nc1n2CCS1,-,-,-,1.8µM,?
COc1ccc(Nc2nc(-c3sc(C)nc3C)cs2)cc1,?,50.1µM,-,.,?
O=[N+]([O-])c1ccc(/C=N/n2cn[nH]c2=S)cc1,7.1µM,-,-,7.9µM,-
COc1ccccc1-c1c(C(F)(F)F)oc2cc(OC(=O)c3ccc([N+](=O)[O-])cc3)ccc2c1=O,?,?,-,25µM,?
SMILES,JMJD2A Tudor,BAZ2B inh,GLS inhibitor,G9a block,HP1b binding inh
O=C(Nc1nc(-c2ccc(Cl)s2)cs1)c1ccco1,-,-,-,40µM,-
COc1ccc(-c2cc(C(=O)NNC(=S)NC(=O)c3c(-c4ccccc4)noc3C)[nH]n2)cc1,-,-,-,45µM,-
Cc1nnc(SCC(=O)Nc2cc(S(=O)(=O)N3CCOCC3)ccc2C)s1,-,-,-,-,-
COc1ccccc1OCCNC(=O)CC(NC(C)=O)c1ccccc1 (stereo not given),-,-,-,79µM,-
COCCn1nnnc1C(c1ccc(OC)c(OC)c1)N1CCN(C(=O)c2ccco2)CC1 (stereo not given),-,-,-,-,-
CCc1sc(N(C(=O)Cc2ccccc2)c2ccccc2F)nc1-c1ccc(C)cc1,-,-,-,-,-
COc1ccc(/C=C2\SC(N)=NC2=O)cc1Cl,-,-,-,-,-
Cc1ccc(CSc2ncc(Cl)c(C(=O)Nc3nnc(C)s3)n2)cc1,-,-,-,-,-

# Screening results: PubChem BioAssay, National Center for Advancing Translational Sciences (NCATS)
